Sampled rows, rich in hits. Any-hit rate of the full collection: about 3.4%.
GalR3 antag – blocks the human galanin receptor 3 | O60755 | HEK293 GalR3-CNG cAMP membrane potential fluorescence; galR3 body fused to GalR1 C-terminus | inhibition, % at 3 µM | 360,000 compounds, 0.44% hits | AID 651719;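 active = inhibition above the screen-wide average plus 3 SD, cut at about 13% in these data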;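 also: forskolin and galanin both at EC90 stimulate the cells; cAMP rise reported by CNG channel membrane potential dye signal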
Target sequence (O60755 1-299 limits assumed): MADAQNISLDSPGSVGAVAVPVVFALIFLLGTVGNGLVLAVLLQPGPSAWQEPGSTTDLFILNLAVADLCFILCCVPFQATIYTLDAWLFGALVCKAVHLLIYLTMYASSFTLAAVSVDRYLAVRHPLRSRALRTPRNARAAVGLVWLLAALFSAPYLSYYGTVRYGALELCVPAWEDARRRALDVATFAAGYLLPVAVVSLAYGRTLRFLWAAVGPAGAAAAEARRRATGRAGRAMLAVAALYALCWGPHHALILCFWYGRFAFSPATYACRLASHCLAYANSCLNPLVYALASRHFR
Cardio protect – protects H9c2 cardiomyocytes from peroxide injury; H2O2 injury protection, ATPLite, 2 h; protection from H2O2 cell death, % at 20 µM; 360,000 compounds, 0.63% hits;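 active = compounds giving at least 50% protection of heart cells from peroxide-induced death in the single-dose screen, raw or plate-pattern-corrected value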
FXN GAA850 act – increases GAA850 frataxin promoter reporter activity; HEK293 lucGAA850 FXN promoter luciferase reporter, 24 h; percent of 10 µM SAHA response; activation, % at 6 µM; 360,000 compounds, 0.56% hits; AID 540364;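 active = activation above the average of all compounds screened plus 3 SD, cutoff fixed separately per campaign, cut at about 7.5% in these data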
NR2F2 inh – blocks human COUP-TFII nuclear receptor; P24468; inhibition, % at 8.6 µM; 370,000 compounds, 0.7% hits; HEK293T NGFI-A luciferase reporter, luminescence;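 active = inhibition above a per-plate cutoff, mean inhibition of test wells between control levels plus 3 SD, cut at about 38% in these data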;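 also: cells cotransfected with COUP-TFII expression vector driving the NGFI-A reporter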
Gli-Sufu antag – Gli-Sufu pathway antagonism | Sufu-KO-LIGHT fibroblasts, Gli luciferase reporter luminescence | inhibition, % at 5 µM | 340,000 compounds, 0.74% hits;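 active = inhibition above about 55%, limit read from the data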
SMARCA2 activ – activators of SMARCA2 function; MG213 cells, MMTV-luciferase reporter, dexamethasone, overnight; activation, % at 9.1 µM; 370,000 compounds, 1% hits; in the data active = activation above about 7.8%
Gli antag conf – confirmation of Gli-SUFU pathway antagonists | shares compounds with Gli-Sufu antag | AID 602428 | Sufu-KO-LIGHT cells, Gli luciferase reporter, luminescence | inhibition, % at 5 µM | 2,500 compounds, 40% hits;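 active = mean inhibition at 5 µM reaching about 45%, limit read from the data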
SufuKO cytotox – counter-screen for Gli-SUFU antagonists: cytotoxicity; 2,500 compounds, 32% hits; cytotoxicity, % at 5 µM; AID 651994; Sufu-KO-LIGHT cells cytotoxicity, ATP luminescence; shares compounds with Gli-Sufu antag;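 active = mean cytotoxicity at 5 µM above about 25%, limit read from the data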;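 also: cells exposed to compound overnight for roughly 16 to 18 hours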
Wnt3a counter – inhibits Wnt3a reporter, counter-screen for Gli-SUFU antagonists | 2,500 compounds, 20% hits | inhibition, % at 6.25 µM | shares compounds with Gli-Sufu antag | AID 651995 | Wnt-LIGHT cells, Wnt3a-driven luciferase reporter, luminescence;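 active = mean inhibition above about 25%, limit read from the data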
Hits are given with their value; . = inactive; / = not tested or not shown.

SMILES	GalR3 antag	Cardio protect	FXN GAA850 act	NR2F2 inh	Gli-Sufu antag	SMARCA2 activ	Gli antag conf	SufuKO cytotox	Wnt3a counter
Cn1c(=O)c2c(ncn2CC(=O)OCC(=O)Nc2cccc(C#N)c2)n(C)c1=O	.	.	.	.	/	.	/	/	/
CC(C)CC(OC(=O)c1ccc(Cl)nc1)C(=O)NC1CCCC1 (centres undefined)	.	.	.	.	56	.	.	.	50
C/C(=N\NC(=O)C(=O)Nc1ccc(C)c(Cl)c1)c1ccncc1	.	.	.	.	62	.	62	32	.
COc1ccc(N2CCN(C(=O)c3ccc(Cn4nc(C)c([N+](=O)[O-])c4C)o3)CC2)cc1	.	.	.	.	90	.	.	27	.
Cc1c(Cl)cccc1NC(=O)NN1CCN(C)CC1	.	.	.	.	95.1	.	.	.	.
Cc1ccc(S(=O)(=O)N(C)C)cc1NC(=O)COC(=O)Cc1cccs1	.	.	.	.	.	.	/	/	/
COc1ccc(S(=O)(=O)N2CCOCC2)cc1C(=O)N1CCCC1	.	.	.	.	61	.	.	.	.
CC1C(=O)N2CCCc3cc(S(=O)(=O)N4CCN(c5cccc(Cl)c5)CC4)cc1c32 (centres undefined)	.	.	.	.	.	.	/	/	/
CC(=O)c1ccc(N2CCN(c3ccc(C(F)(F)F)cn3)CC2)cc1	.	.	.	.	.	.	52	.	.
Cc1ccc2cc(CN(CC3CCCO3)C(=S)Nc3ccccc3)c(=O)[nH]c2c1C (centres undefined)	.	.	.	.	65	.	81	33	.
COc1ccc(OC)c(-n2c(-c3cc(-c4ccccc4)n[nH]3)n[nH]c2=S)c1	.	.	.	.	.	.	/	/	/
COc1ccc(S(=O)(=O)N2CCCC(C(=O)N3CCOCC3)C2)cc1C (centres undefined)	.	.	.	.	99	.	.	.	.
O=S(=O)(NC(CO)Cc1ccccc1)c1cc(Cl)ccc1F (centres undefined)	.	.	.	.	.	.	/	/	/
O=C1C(Cl)=C(N2CCCCC2)C(=O)N1c1ccccc1Cl	.	.	.	.	60	.	.	.	.
Cc1cc(NC(=O)c2c(Br)c(C)nn2C)no1	.	.	.	.	.	.	.	.	.
CC(=O)N1CCCc2cc(S(=O)(=O)N3CCCC(C(=O)NCc4ccccc4)C3)ccc21 (centres undefined)	.	.	.	.	.	.	.	.	.
O=C(Oc1ccc(/C=N/NC(=O)c2ccccn2)cc1)c1ccc(Br)cc1	.	.	.	.	.	.	/	/	/
C=Cn1cc[n+](CC(=O)c2ccc(-c3ccccc3)cc2)c1	.	.	.	.	.	.	.	.	.
COc1ccc(C23CC4CC(CC(C4)C2)C3)cc1C(=O)NCCN(C)C	.	.	.	.	.	.	/	/	/
CC(=O)NC(Cc1ccccc1)P(=O)(O)O (centres undefined)	/	/	/	.	/	.	/	/	/
Cc1cc(=O)oc2ccc(OCc3ccccc3)cc12	.	.	.	.	.	.	/	/	/
COc1cc(C)ccc1C(=O)N1CCC(Oc2cccnc2)CC1	/	/	/	.	/	.	/	/	/
COc1ccc(C(C(=O)NC2CCCCC2)N(C(=O)CCl)c2ccc(Cl)cc2)cc1 (centres undefined)	/	.	.	/	84.8	/	.	27.8	.
Cn1c(=O)c2ccccc2n(Cc2cccc(F)c2)c1=O	.	.	.	.	.	.	.	.	.
COc1cc(C(=O)NC(=S)Nc2ccc3c(c2)C(=O)N(C)C3=O)cc(OC)c1OC	.	.	.	.	.	.	/	/	/
COc1cc(NC(=S)NCc2ccc(S(N)(=O)=O)cc2)c(OC)cc1Cl	.	.	.	.	.	.	/	/	/
Cc1c(C(=O)Nc2ccc3c(c2)OCCO3)sc2nc(-c3ccccc3)cn12	.	.	.	.	.	.	/	/	/
COc1cc(CNCc2ccccn2)ccc1OCC(=O)NC1CCCCC1	.	.	.	.	68	.	.	.	.

Bioassay records: PubChem BioAssay, several laboratories
